Reference: PubChem BioAssay AID1159580 (chemical genetic matrix, 2015)
Several values for one entry are separate records, joined by “and”; a condition that tells them apart may be missing. Equal entries are not always repeated. Hit rate of the full screen: of about 5,500 compounds, about 2,000 (36%) were called active. About 18% were inconclusive and are not listed. Cut-off read from the data, not from the text of the source: active = normalized growth mostly below about 0.91 (no sharp cut-off); inconclusive = no clear call, values can overlap the other calls; inactive = mostly above about 0.92. This is one part of the list.

Test: chemical genetic growth profiling, strain panel (AID 1159580);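 note: tested at 20 µM; growth read once vehicle control cultures reached saturation at 30 °C; 1 = growth at the plate median or of vehicle wells; lower values mean less growth of the strain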
Settings: growth OD
[1] = S. cerevisiae deletion strains, locus YJR075W, strain HOC1, hits give low values
[2] = S. cerevisiae deletion strains, locus YMR263W, strain SAP30, hits give low values
[3] = S. cerevisiae deletion strains, locus YMR307W, strain GAS1, hits give low values
[4] = S. cerevisiae deletion strains, locus YNL128W, strain TEP1, hits give low values
[5] = S. cerevisiae deletion strains, locus YNL153C, strain GIM3, hits give low values
[6] = S. cerevisiae deletion strains, locus YPL241C, strain CIN2, hits give low values

Measured: normalized growth

C[N+](C)(C)CC#CCOC(=O)Nc1cccc(Cl)c1
inactive: S. cerevisiae deletion strains, locus YAL040C, strain CLN3, hits give low values 0.998 | S. cerevisiae deletion strains, locus YDR363W, strain ESC2, hits give low values 0.987 | S. cerevisiae deletion strains, locus YER002W, strain NOP16, hits give low values 0.99 | [1] 0.952 | [2] 0.953 | [3] 0.985 | [4] 0.966 | [5] 0.998 | S. cerevisiae deletion strains, locus YNL175C, strain NOP13, hits give low values 0.984 | S. cerevisiae deletion strains, locus YNL197C, strain WHI3, hits give low values 0.973 | S. cerevisiae deletion strains, locus YNL224C, strain SQS1, hits give low values 0.993 | S. cerevisiae deletion strains, locus YOR083W, strain WHI5 (second series), hits give low values 0.954 | [6] 0.998

CC(C)OC(=O)Nc1cccc(Cl)c1
inactive: S. cerevisiae deletion strains, locus YAL013W, strain DEP1, hits give low values 0.988 | S. cerevisiae deletion strains, locus YBR229C, strain ROT2, hits give low values 0.979 | S. cerevisiae deletion strains, locus YCL029C, strain bik1, hits give low values 0.991 | S. cerevisiae deletion strains, locus YDL035C, strain GPR1, hits give low values 0.966 | S. cerevisiae deletion strains, locus YDL074C, strain BRE1, hits give low values 0.899 | S. cerevisiae deletion strains, locus YDL101C, strain DUN1, hits give low values 0.986 | S. cerevisiae deletion strains, locus YDL134C, strain PPH21, hits give low values 0.973 | S. cerevisiae deletion strains, locus YDL185W, strain tfp1, hits give low values 0.997 | S. cerevisiae deletion strains, locus YDL192W, strain arf1, hits give low values 0.995 | S. cerevisiae deletion strains, locus YDR101C, strain arx1, hits give low values 0.984 | S. cerevisiae deletion strains, locus YDR150W, strain NUM1, hits give low values 0.992 | S. cerevisiae deletion strains, locus YDR162C, strain NBP2, hits give low values 0.979 | S. cerevisiae deletion strains, locus YDR318W, strain mcm21, hits give low values 0.978 | S. cerevisiae deletion strains, locus YDR388W, hits give low values 0.989 | S. cerevisiae deletion strains, locus YDR502C, strain sam2, hits give low values 0.973 | S. cerevisiae deletion strains, locus YEL061C, strain CIN8, hits give low values 0.992 | S. cerevisiae deletion strains, locus YER110C, hits give low values 0.986 | S. cerevisiae deletion strains, locus YER155C, strain BEM2, hits give low values 0.987 | S. cerevisiae deletion strains, locus YER167W, strain BCK2, hits give low values 0.949 | S. cerevisiae deletion strains, locus YGL078C, strain dbp3, hits give low values 0.997 | S. cerevisiae deletion strains, locus YGL086W, strain mad1, hits give low values 0.995 | S. cerevisiae deletion strains, locus YGL248W, strain PDE1, hits give low values 0.962 | S. cerevisiae deletion strains, locus YGR078C, strain PAC10, hits give low values 0.955 | S. cerevisiae deletion strains, locus YGR135W, strain pre9, hits give low values 0.969 | S. cerevisiae deletion strains, locus YGR229C, strain SMI1, hits give low values 0.941 | S. cerevisiae deletion strains, locus YHR030C, strain SLT2, hits give low values 0.983 and 1.01 | S. cerevisiae deletion strains, locus YHR079C, strain IRE1 (second series), hits give low values 0.973 | S. cerevisiae deletion strains, locus YHR079C, strain IRE1, hits give low values 0.975 | S. cerevisiae deletion strains, locus YHR094C, strain hxt1, hits give low values 0.988 | S. cerevisiae deletion strains, locus YHR129C, strain ARP1, hits give low values 0.993 | S. cerevisiae deletion strains, locus YHR200W, strain rpn10, hits give low values 0.985 | S. cerevisiae deletion strains, locus YIL066C, strain RNR3, hits give low values 0.905 | S. cerevisiae deletion strains, locus YIL073C, strain SPO22, hits give low values 0.895 | S. cerevisiae deletion strains, locus YIL125W, strain kgd1, hits give low values 0.992 | S. cerevisiae deletion strains, locus YIR030C, strain dcg1, hits give low values 0.981 | S. cerevisiae deletion strains, locus YJL095W, strain BCK1, hits give low values 0.976 and 1 | S. cerevisiae deletion strains, locus YJL134W, strain LCB3, hits give low values 1.01 | S. cerevisiae deletion strains, locus YJL168C, strain set2, hits give low values 0.987 | S. cerevisiae deletion strains, locus YJL187C, strain SWE1 (second series), hits give low values 0.99 | S. cerevisiae deletion strains, locus YJR043C, strain POL32, hits give low values 1.07 | S. cerevisiae deletion strains, locus YJR066W, strain TOR1, hits give low values 0.937 | [1] 0.994 | S. cerevisiae deletion strains, locus YKL009W, strain mrt4, hits give low values 0.954 | S. cerevisiae deletion strains, locus YKL068W, hits give low values 0.997 | S. cerevisiae deletion strains, locus YKL085W, strain MDH1 (second series), hits give low values 0.991 | S. cerevisiae deletion strains, locus YKL085W, strain MDH1, hits give low values 0.991 | S. cerevisiae deletion strains, locus YKL190W, strain CNB1, hits give low values 0.98 | S. cerevisiae deletion strains, locus YKR001C, strain vps1, hits give low values 0.958 | S. cerevisiae deletion strains, locus YLR039C, strain RIC1, hits give low values 0.951 | S. cerevisiae deletion strains, locus YLR058C, strain SHM2, hits give low values 0.987 | S. cerevisiae deletion strains, locus YLR102C, strain apc9, hits give low values 0.987 | S. cerevisiae deletion strains, locus YLR113W, strain HOG1, hits give low values 0.87 | S. cerevisiae deletion strains, locus YLR262C, strain YPT6, hits give low values 0.888 | S. cerevisiae deletion strains, locus YLR268W, strain sec22, hits give low values 0.99 | S. cerevisiae deletion strains, locus YLR330W, strain CHS5, hits give low values 0.995 | S. cerevisiae deletion strains, locus YLR342W, strain FKS1 (second series), hits give low values 0.944 | S. cerevisiae deletion strains, locus YLR371W, strain rom2, hits give low values 0.974 | S. cerevisiae deletion strains, locus YML016C, strain PPZ1, hits give low values 0.993 | S. cerevisiae deletion strains, locus YML032C, strain rad52, hits give low values 0.936 | S. cerevisiae deletion strains, locus YML124C, strain tub3, hits give low values 0.985 | S. cerevisiae deletion strains, locus YMR078C, strain ctf18, hits give low values 0.935 | S. cerevisiae deletion strains, locus YMR223W, strain ubp8, hits give low values 0.959 | [2] 0.988 | [3] 0.891 | [4] 1.01 | [5] 0.999 | S. cerevisiae deletion strains, locus YNL183C, strain NPR1, hits give low values 0.94 | S. cerevisiae deletion strains, locus YNL233W, strain BNI4, hits give low values 1 | S. cerevisiae deletion strains, locus YNL250W, strain rad50, hits give low values 0.955 | S. cerevisiae deletion strains, locus YNL271C, strain bni1, hits give low values 0.976 | S. cerevisiae deletion strains, locus YNL298W, strain CLA4, hits give low values 0.998 | S. cerevisiae deletion strains, locus YNL322C, strain KRE1, hits give low values 1 | S. cerevisiae deletion strains, locus YNR052C, strain pop2, hits give low values 0.985 | S. cerevisiae deletion strains, locus YOL006C, strain TOP1, hits give low values 0.712 | S. cerevisiae deletion strains, locus YOL012C, strain htz1 0.915 | S. cerevisiae deletion strains, locus YOL147C, strain pex11, hits give low values 0.98 | S. cerevisiae deletion strains, locus YOR061W, strain CKA2, hits give low values 0.992 | S. cerevisiae deletion strains, locus YOR069W, strain VPS5, hits give low values 0.996 | S. cerevisiae deletion strains, locus YOR136W, strain idh2, hits give low values 0.977 | S. cerevisiae deletion strains, locus YOR144C, strain elg1, hits give low values 0.987 | S. cerevisiae deletion strains, locus YOR184W, strain ser1, hits give low values 0.906 | S. cerevisiae deletion strains, locus YOR231W, strain MKK1, hits give low values 0.985 | S. cerevisiae deletion strains, locus YOR316C, strain cot1, hits give low values 0.995 | S. cerevisiae deletion strains, locus YPL055C, strain LGE1, hits give low values 0.955 | [6] 0.994 | S. cerevisiae deletion strains, locus YPL256C, strain CLN2, hits give low values 0.992 | S. cerevisiae deletion strains, locus YPR119W, strain clb2, hits give low values 0.986 | S. cerevisiae deletion strains, locus YPR141C, strain kar3, hits give low values 0.995 | S. cerevisiae deletion strains, locus YPR163C, strain tif3, hits give low values 0.983 | S. cerevisiae deletion strains, locus YPR167C, strain met16, hits give low values 0.986 | S. cerevisiae deletion strains, strain wtn01, hits give low values 0.976 | S. cerevisiae strains, strain wild type, hits give low values 0.997
active: S. cerevisiae deletion strains, locus YBR021W, strain FUR4, hits give low values 0.821 | S. cerevisiae deletion strains, locus YGR252W, strain gcn5, hits give low values 0.752 | S. cerevisiae deletion strains, locus YLR418C, strain cdc73, hits give low values 0.828 | S. cerevisiae deletion strains, locus YNL067W, strain RPL9B, hits give low values 0.301 | S. cerevisiae deletion strains, locus YNL307C, strain MCK1, hits give low values 0.863
